Test results taken from article PMC5892938, “SARNAclust: Semi-automatic detection of RNA protein binding motifs from immunoprecipitation data”.
Over roughly 11,000 sequences, “log2 fold change” has its median near 0.00022; the highest 2% begin near 0.34. Some of the results follow.

Each sequence was assayed against GST-SBP-SLBP (stem-loop binding protein) (Homo sapiens, UniProt Q14493 1-270) (assay: targeted RNA Bind-n-Seq; RBNS binding buffer: 25 mM Tris pH 7.5, 150 mM KCl, 3 mM MgCl2, 0.1% Tween, 0.5 mg/mL BSA, 1 mM DTT; 27 nM protein, 750 pM RNA pool; temperature not stated; high values mean tight binding). Settings: protein: recombinant; tags: N-terminal GST and SBP (pGEX6P1-SBP); structured_RNA.
Procedure, shortened: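 The GST-SBP-tagged protein was expressed in Rosetta(DE3) pLysS E. coli, glutathione-purified and incubated at 27 nM with 750 pM of a designed, T7-transcribed RNA oligo pool in RBNS binding buffer. Bound RNA was reverse transcribed with a 10-nucleotide barcoded primer, PCR-amplified and sequenced on a MiSeq with 200-cycle paired-end reads. Reads were joined with FLASH, aligned with HISAT2 and collapsed by barcode. The binding signal is the DEseq log2 fold change of read counts per sequence.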

Row | Sequence | binding signal [log2 fold change]
1 | GGUCACGUCUCAAUCAACUCAUCCCCCAGGGAAAGCCCUGGCUUACUCAACAGCUCGCAGUCAAG | 0.352 ± 0.269
2 | GGUCACGUCUCAAUCAACUCAUUCCCCAGGGAAAGCCCUGGCUUUUUCAACAGCUCGCAGUCAAG | 0.512 ± 0.316
3 | GGUCACGUCUCAAUCAACUCAAUCCCCAGGGAAAUCCCUGGCUUACUCAACAGCUCGCAGUCAAG | 0.371 ± 0.289
4 | GGUCACGUCUCAAUCAACUCUAUCCCCAGGGAAACCCCUGGCUUACUCAACAGCUCGCAGUCAAG | 0.376 ± 0.273
5 | GGUCACGUCUCAAUCAACUCAAUCCCCAGGGAAAUCCCUGGUUUACUCAACAGCUCGCAGUCAAG | 0.393 ± 0.26
6 | GGUCACGUCUCAAUCAACUCUUCUUCCAGGGAAAGCCCUGGCUAUUUCAACAGCUCGCAGUCAAG | 0.333 ± 0.251
7 | GGUCACGUCUCAAUCAACUCUUUUUCCAGGGAAAGCCCUGGCUAUGUCAACAGCUCGCAGUCAAG | 0.31 ± 0.256
8 | GGUCACGUCUCAAUCAACUCAUCCCCCAGGGAAAUCCCUGGCUUACUCAACAGCUCGCAGUCAAG | 0.468 ± 0.259
9 | GGUCACGUCUCAAUCAACUCAGUUCCCAGGGAAAGCCCUGGCAUUUUCAACAGCUCGCAGUCAAG | 0.449 ± 0.362
10 | GGUCACGUCUCAAUCAACUCAGUCCCCAGGGAAAGCCCUGGCAUAUUCAACAGCUCGCAGUCAAG | 0.34 ± 0.375
11 | GGUCACGUCUCAAUCAACUCAACUCCCAGGGAAAUCCCUGGUUAUCUCAACAGCUCGCAGUCAAG | 0.334 ± 0.284
12 | GGUCACGUCUCAAUCAACUCUUUUUCCAGGGAAAGCCCUGGCAUGUUCAACAGCUCGCAGUCAAG | 0.337 ± 0.241
13 | GGUCACGUCUCAAUCAACUCAUCUUCCAGGGAAAGCCCUGGCUUUCUCAACAGCUCGCAGUCAAG | 0.425 ± 0.292
14 | GGUCACGUCUCAAUCAACUCUAUCUCCAGGGAAACCCCUGGCUAACUCAACAGCUCGCAGUCAAG | 0.366 ± 0.263
15 | GGUCACGUCUCAAUCAACUCUAUCUCCAGGGAAACCCCUGGCAAACUCAACAGCUCGCAGUCAAG | 0.323 ± 0.268
16 | GGUCACGUCUCAAUCAACUCUAUCUCCAGGGAAAACCCUGGCUAUUUCAACAGCUCGCAGUCAAG | 0.433 ± 0.244
17 | GGUCACGUCUCAAUCAACUCAAUCUCCAGGGAAAGCCCUGGCUAACUCAACAGCUCGCAGUCAAG | 0.405 ± 0.277
18 | GGUCACGUCUCAAUCAACUCAUCCUCCAGGGAAACCCCUGGCUAUCUCAACAGCUCGCAGUCAAG | 0.3 ± 0.279
19 | GGUCACGUCUCAAUCAACUCUAUCUCCAGGGAAAGCCCUGGUUAUCUCAACAGCUCGCAGUCAAG | 0.334 ± 0.307

Row | Sequence | binding signal [log2 fold change]
20 | GGUCACGUCUCAAUCAACUCAUCCUCCAGGGAAACCCCUGGCUAUUUCAACAGCUCGCAGUCAAG | 0.363 ± 0.269
21 | GGUCACGUCUCAAUCAACUCUAUCUCCAGGGAAAGCCCUGGCUUACUCAACAGCUCGCAGUCAAG | 0.329 ± 0.278
22 | GGUCACGUCUCAAUCAACUCAUUUUCCAGGGAAAUCCCUGGCAUAUUCAACAGCUCGCAGUCAAG | 0.33 ± 0.202
23 | GGUCACGUCUCAAUCAACUCAUCUCCCAGGGAAAACCCUGGCUAUCUCAACAGCUCGCAGUCAAG | 0.3 ± 0.284
24 | GGUCACGUCUCAAUCAACUCAUCCUCCAGGGAAAACCCUGGCAUAUUCAACAGCUCGCAGUCAAG | 0.384 ± 0.243
25 | GGUCACGUCUCAAUCAACUCUAUCCCCAGGGAAAACCCUGGCUAUCUCAACAGCUCGCAGUCAAG | 0.336 ± 0.26
26 | GGUCACGUCUCAAUCAACUCUAUCUCCAGGGAAAACCCUGGCUAACUCAACAGCUCGCAGUCAAG | 0.369 ± 0.3
27 | GGUCACGUCUCAAUCAACUCUUAAGAGGGGGGGAAAACCCCUUUGCCCUCACACUCAACAGCUCGCAGUCAAG | 0.323 ± 0.393
28 | GGUCACGUCUCAAUCAACUCUCUAGAGGGGGGGAAAACCCCUUUGCCCUCACUAUCAACAGCUCGCAGUCAAG | 0.386 ± 0.408
29 | GGUCACGUCUCAAUCAACUCUCUAGAGGGGGGGAAAACCCCUUUGCCCUCACACUCAACAGCUCGCAGUCAAG | 0.353 ± 0.4
30 | GGUCACGUCUCAAUCAACUCAAAAGAGGGGGGGAAAACCCCUUUACCCUCAUCUUCAACAGCUCGCAGUCAAG | 0.535 ± 0.407
31 | GGUCACGUCUCAAUCAACUCAAAAGAGGGGGGGAAAACCCCUUUACCCUCAUAUUCAACAGCUCGCAGUCAAG | 0.449 ± 0.451
32 | GGUCACGUCUCAAUCAACUCCAAAGAGGGGGGGAAAACCCCUUUACCCUCAUCUUCAACAGCUCGCAGUCAAG | 0.443 ± 0.434
33 | GGUCACGUCUCAAUCAACUCAAUCCCCAGGGAAAUCCCUGGCAUUCUCAACAGCUCGCAGUCAAG | 0.318 ± 0.264
34 | GGUCACGUCUCAAUCAACUCUAUUUCCAGGGAAAUCCCUGGCUUAUUCAACAGCUCGCAGUCAAG | 0.488 ± 0.245
35 | GGUCACGUCUCAAUCAACUCAUCUCCCAGGGAAAUCCCUGGCUUAUUCAACAGCUCGCAGUCAAG | 0.417 ± 0.302
36 | GGUCACGUCUCAAUCAACUCUAUUUCCAGGGAAAUCCCUGGCUAACUCAACAGCUCGCAGUCAAG | 0.335 ± 0.258
37 | GGUCACGUCUCAAUCAACUCAUUCCCCAGGGAAAUCCCUGGCUUAUUCAACAGCUCGCAGUCAAG | 0.349 ± 0.307
